Experimental data: article PMC7862700, “An all-to-all approach to the identification of sequence-specific readers for epigenetic DNA modifications on cytosine”

Tests used:
Test in all cases: DAPPL (digital affinity profiling via proximity ligation, sequencing); 10 mM Tris-HCl pH 7.5, 50 mM NaCl, 1 mM DTT, 4% glycerol, room temperature, 30 min; GST-TFs on glutathione beads, 16-mer random dsDNA library, 0.1% formaldehyde crosslink after washing; high values mean tight binding
FEV = biological target: T1, FEV (Homo sapiens, UniProt Q99581 1-238); conditions: protein: recombinant; tags: N-terminal GST; dsDNA, one strand shown
T1 sequence: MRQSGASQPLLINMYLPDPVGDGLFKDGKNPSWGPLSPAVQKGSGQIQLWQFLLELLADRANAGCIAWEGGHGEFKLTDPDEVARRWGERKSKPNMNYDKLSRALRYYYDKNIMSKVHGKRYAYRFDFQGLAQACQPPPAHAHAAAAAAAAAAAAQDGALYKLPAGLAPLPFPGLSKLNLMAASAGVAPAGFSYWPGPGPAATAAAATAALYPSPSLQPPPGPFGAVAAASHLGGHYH
Outline: (§1)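 Pools of DNA-barcoded human transcription factors, expressed in yeast as GST fusions on glutathione beads and combined with a tag-only sample, were incubated with 200 nmole of a 16-mer random double-stranded DNA library. Incubation took 30 min at room temperature in Tris/NaCl/DTT/glycerol buffer and was followed by washing, 0.1% formaldehyde crosslinking, proximity ligation (BsaI/T4 ligase, 1 h, 37 °C), PCR amplification and sequencing on an Illumina NextSeq500. Binding signal is the ratio of a hexamer's read frequency for a factor to its frequency for the tag-only sample.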

ETV5 = ETV5 (Homo sapiens, UniProt P41161 1-510); conditions: protein: recombinant; tags: N-terminal GST; dsDNA, one strand shown
Outline: as §1

HSF1 = HSF1 (Homo sapiens, UniProt Q00613 1-529); conditions: protein: recombinant; tags: N-terminal GST; chain copies: 3; dsDNA, one strand shown
Outline: as §1

SPIC = biological target: T2, SPIC (Homo sapiens, UniProt Q8N5J4 1-248); conditions: protein: recombinant; tags: N-terminal GST; dsDNA, one strand shown
T2 sequence: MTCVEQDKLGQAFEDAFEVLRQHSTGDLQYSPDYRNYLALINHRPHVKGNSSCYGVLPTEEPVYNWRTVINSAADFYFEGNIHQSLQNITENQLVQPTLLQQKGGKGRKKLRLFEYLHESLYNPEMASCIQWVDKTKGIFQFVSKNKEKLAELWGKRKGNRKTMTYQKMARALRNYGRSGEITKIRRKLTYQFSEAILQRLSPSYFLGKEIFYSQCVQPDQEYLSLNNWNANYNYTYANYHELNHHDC
Outline: as §1

ELF4 = ELF4 (Homo sapiens, UniProt Q99607 1-663); conditions: protein: recombinant; tags: N-terminal GST; dsDNA, one strand shown
Outline: as §1

ELK4 = biological target: T3, ELK4 (Homo sapiens, UniProt P28324-2 1-405); conditions: protein: recombinant; tags: N-terminal GST; dsDNA, one strand shown
T3 sequence: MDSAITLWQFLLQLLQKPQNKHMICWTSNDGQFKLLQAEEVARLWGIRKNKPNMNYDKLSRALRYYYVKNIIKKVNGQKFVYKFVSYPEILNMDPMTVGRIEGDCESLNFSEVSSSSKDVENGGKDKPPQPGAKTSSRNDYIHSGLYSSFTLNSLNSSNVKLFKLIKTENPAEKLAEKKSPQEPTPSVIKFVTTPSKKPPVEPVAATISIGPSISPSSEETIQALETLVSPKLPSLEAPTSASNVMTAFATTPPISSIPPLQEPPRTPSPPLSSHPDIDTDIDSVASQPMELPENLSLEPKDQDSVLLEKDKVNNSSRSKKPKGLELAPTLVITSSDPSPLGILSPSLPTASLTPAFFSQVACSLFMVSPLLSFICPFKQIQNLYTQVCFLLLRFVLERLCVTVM
Outline: as §1

ETV2 = biological target: T4, ETV2 (Homo sapiens, UniProt O00321 1-342); conditions: protein: recombinant; tags: N-terminal GST; dsDNA, one strand shown
T4 sequence: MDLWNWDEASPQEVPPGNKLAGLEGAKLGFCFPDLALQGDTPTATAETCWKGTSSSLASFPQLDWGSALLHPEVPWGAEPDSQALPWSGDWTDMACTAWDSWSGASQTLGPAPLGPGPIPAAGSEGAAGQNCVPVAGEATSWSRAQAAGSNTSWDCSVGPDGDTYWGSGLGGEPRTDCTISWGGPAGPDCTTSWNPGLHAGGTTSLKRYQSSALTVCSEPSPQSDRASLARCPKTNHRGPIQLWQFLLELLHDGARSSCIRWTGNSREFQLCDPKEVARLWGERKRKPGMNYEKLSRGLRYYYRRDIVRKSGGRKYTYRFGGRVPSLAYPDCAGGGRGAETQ
Outline: as §1

ELF3 = biological target: T5, ELF3 (Homo sapiens, UniProt P78545 1-371); conditions: protein: recombinant; tags: N-terminal GST; dsDNA, one strand shown
T5 sequence: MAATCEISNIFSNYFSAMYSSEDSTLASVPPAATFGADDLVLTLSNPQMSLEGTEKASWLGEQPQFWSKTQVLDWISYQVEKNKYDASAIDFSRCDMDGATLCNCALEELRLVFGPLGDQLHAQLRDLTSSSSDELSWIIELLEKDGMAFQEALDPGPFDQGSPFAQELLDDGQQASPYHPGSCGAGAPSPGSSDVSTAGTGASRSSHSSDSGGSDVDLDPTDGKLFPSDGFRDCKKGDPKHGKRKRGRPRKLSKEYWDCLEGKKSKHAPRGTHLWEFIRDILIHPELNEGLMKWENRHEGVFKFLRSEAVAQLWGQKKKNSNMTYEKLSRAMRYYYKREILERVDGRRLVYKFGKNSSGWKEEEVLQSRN
Outline: as §1

CRX = CRX (Homo sapiens, UniProt O43186 1-299); conditions: protein: recombinant; tags: N-terminal GST; dsDNA, one strand shown
Outline: as §1

ETV1 = ETV1 (Homo sapiens, UniProt P50549 1-477); conditions: protein: recombinant; tags: N-terminal GST; dsDNA, one strand shown
Outline: as §1

ERF = biological target: T6, ERF (Homo sapiens, UniProt P50548 1-548); conditions: protein: recombinant; tags: N-terminal GST; dsDNA, one strand shown
T6 sequence: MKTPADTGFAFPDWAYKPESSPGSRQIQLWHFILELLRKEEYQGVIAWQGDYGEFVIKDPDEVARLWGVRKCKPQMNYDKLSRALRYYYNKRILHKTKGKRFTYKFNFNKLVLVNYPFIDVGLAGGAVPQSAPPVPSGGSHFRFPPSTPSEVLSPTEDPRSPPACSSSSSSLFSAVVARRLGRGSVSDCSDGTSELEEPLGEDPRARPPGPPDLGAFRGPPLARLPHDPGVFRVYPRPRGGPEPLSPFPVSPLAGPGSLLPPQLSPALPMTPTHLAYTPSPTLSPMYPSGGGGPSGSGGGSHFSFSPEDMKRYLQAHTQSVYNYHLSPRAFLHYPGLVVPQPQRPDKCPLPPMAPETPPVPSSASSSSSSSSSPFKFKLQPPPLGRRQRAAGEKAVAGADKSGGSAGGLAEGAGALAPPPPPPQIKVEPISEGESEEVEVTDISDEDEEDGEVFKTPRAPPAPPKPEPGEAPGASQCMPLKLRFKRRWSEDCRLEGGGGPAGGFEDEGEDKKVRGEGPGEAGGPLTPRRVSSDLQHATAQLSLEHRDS
Outline: as §1

ETV3L = biological target: T7, ETV3L (Homo sapiens, UniProt Q6ZN32 1-361); conditions: protein: recombinant; tags: N-terminal GST; dsDNA, one strand shown
T7 sequence: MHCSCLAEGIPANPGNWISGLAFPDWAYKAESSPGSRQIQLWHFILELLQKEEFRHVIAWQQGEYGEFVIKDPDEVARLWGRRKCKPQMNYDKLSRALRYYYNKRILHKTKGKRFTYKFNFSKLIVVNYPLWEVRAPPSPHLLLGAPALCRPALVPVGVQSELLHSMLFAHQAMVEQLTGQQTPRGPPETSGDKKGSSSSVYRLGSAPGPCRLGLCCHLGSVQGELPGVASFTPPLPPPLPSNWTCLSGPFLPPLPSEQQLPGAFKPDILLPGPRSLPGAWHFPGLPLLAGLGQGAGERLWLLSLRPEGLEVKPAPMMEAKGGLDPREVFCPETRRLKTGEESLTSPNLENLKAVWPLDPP
Outline: as §1

ETS2 = biological target: T8, ETS2 (Homo sapiens, UniProt P15036 1-469); conditions: protein: recombinant; tags: N-terminal GST; dsDNA, one strand shown
T8 sequence: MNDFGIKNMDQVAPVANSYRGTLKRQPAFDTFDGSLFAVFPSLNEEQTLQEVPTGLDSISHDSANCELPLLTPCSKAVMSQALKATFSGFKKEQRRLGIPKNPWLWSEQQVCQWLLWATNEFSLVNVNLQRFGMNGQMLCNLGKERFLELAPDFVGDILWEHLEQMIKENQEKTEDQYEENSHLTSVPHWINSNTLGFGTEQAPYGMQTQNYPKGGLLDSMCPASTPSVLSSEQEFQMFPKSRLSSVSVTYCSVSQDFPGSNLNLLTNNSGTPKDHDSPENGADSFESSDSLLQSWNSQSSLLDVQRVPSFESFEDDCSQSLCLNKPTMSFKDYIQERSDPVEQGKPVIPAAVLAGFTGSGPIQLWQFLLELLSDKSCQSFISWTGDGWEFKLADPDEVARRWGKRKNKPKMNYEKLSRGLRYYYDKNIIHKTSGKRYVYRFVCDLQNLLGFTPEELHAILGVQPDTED
Outline: as §1

SPDEF = biological target: T9, SPDEF (Homo sapiens, UniProt O95238 1-335); conditions: protein: recombinant; tags: N-terminal GST; dsDNA, one strand shown
T9 sequence: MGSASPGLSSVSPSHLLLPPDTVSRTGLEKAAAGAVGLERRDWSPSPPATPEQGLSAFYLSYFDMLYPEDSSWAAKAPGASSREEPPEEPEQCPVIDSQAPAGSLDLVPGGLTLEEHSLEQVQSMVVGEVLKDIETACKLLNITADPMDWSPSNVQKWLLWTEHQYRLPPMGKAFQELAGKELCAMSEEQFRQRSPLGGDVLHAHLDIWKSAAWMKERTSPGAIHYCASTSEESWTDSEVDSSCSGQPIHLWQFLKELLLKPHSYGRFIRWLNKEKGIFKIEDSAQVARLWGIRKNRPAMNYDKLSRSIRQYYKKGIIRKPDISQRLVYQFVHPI
Outline: as §1

ETV7 = biological target: T10, ETV7 (Homo sapiens, UniProt Q9Y603 1-341); conditions: protein: recombinant; tags: N-terminal GST; dsDNA, one strand shown
T10 sequence: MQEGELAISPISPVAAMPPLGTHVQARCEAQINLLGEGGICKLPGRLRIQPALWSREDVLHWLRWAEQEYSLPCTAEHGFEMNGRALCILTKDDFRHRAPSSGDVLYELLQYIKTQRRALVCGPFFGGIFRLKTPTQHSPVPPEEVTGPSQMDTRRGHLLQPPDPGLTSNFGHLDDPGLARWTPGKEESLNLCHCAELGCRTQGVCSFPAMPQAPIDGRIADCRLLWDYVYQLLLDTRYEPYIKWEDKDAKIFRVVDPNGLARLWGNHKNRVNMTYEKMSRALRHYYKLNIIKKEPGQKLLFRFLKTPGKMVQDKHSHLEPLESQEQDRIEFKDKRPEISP
Outline: as §1

ELF5 = biological target: T11, ELF5 (Homo sapiens, UniProt Q9UKW6-2 1-255); conditions: protein: recombinant; tags: N-terminal GST; dsDNA, one strand shown
T11 sequence: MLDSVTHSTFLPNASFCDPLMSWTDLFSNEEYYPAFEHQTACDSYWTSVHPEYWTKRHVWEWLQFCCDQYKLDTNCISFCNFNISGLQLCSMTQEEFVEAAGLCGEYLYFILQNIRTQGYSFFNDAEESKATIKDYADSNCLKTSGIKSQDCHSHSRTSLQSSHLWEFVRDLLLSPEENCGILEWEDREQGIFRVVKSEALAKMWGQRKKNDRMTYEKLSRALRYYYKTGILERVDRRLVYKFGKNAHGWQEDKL
Outline: as §1

ETV3 = biological target: T12, ETV3 (Homo sapiens, UniProt P41162-2 1-143); conditions: protein: recombinant; tags: N-terminal GST; dsDNA, one strand shown
T12 sequence: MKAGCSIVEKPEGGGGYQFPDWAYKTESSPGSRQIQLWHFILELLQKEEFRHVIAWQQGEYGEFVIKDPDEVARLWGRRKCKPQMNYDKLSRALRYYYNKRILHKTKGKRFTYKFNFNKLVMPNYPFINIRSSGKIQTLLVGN
Outline: as §1

ETV6 = ETV6 (Homo sapiens, UniProt P41212 1-452); conditions: protein: recombinant; tags: N-terminal GST; dsDNA, one strand shown
Outline: as §1

Chain of ETV1 (P50549 whole entry): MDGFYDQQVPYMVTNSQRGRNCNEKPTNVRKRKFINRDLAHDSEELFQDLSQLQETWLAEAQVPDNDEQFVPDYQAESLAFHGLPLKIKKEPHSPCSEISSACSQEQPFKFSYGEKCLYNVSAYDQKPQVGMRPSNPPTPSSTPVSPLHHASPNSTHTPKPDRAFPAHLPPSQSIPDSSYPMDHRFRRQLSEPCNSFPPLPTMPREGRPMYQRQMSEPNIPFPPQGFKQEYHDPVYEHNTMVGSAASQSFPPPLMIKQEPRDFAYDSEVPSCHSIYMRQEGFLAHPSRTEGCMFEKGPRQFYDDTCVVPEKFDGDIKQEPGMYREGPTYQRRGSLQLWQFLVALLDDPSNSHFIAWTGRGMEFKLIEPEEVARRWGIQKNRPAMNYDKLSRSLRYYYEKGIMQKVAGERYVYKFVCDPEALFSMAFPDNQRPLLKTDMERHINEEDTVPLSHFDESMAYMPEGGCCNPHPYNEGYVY
Chain of ETV6 (P41212 whole entry): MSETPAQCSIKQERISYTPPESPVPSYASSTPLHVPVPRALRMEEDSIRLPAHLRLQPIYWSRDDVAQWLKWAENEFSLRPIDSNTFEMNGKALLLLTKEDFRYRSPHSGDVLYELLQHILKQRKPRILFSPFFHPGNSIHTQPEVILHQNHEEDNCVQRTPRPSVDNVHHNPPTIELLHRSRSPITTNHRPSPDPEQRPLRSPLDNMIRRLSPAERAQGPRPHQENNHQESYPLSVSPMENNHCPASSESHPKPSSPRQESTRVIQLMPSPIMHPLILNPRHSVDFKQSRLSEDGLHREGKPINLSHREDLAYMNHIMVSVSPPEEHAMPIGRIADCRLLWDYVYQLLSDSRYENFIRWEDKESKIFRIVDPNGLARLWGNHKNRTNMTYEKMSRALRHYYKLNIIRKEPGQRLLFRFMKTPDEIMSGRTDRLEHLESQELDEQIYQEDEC
Chain of CRX (O43186 whole entry): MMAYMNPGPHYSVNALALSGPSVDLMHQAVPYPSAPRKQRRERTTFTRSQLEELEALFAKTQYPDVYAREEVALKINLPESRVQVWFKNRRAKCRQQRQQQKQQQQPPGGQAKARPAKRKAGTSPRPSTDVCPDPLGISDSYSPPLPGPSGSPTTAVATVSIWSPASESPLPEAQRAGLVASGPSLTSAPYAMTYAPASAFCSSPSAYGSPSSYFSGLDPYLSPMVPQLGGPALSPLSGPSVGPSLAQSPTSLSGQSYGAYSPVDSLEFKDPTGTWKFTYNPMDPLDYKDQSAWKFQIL
Chain of HSF1 (Q00613 whole entry): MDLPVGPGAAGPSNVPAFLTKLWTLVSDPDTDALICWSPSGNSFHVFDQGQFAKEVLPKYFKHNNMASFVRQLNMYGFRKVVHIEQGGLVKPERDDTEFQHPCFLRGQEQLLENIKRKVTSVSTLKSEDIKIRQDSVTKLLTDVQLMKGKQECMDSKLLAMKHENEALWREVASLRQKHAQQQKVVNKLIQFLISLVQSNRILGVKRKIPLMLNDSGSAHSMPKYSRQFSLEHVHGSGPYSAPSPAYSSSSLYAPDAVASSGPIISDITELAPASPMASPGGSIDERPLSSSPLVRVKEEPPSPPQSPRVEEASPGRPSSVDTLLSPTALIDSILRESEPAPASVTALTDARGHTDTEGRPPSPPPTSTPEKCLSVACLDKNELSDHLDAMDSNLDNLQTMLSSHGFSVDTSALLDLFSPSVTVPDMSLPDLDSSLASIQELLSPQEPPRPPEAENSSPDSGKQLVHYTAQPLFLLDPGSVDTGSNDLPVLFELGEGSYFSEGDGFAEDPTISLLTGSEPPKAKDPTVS
Chain of ELF4 (Q99607 whole entry): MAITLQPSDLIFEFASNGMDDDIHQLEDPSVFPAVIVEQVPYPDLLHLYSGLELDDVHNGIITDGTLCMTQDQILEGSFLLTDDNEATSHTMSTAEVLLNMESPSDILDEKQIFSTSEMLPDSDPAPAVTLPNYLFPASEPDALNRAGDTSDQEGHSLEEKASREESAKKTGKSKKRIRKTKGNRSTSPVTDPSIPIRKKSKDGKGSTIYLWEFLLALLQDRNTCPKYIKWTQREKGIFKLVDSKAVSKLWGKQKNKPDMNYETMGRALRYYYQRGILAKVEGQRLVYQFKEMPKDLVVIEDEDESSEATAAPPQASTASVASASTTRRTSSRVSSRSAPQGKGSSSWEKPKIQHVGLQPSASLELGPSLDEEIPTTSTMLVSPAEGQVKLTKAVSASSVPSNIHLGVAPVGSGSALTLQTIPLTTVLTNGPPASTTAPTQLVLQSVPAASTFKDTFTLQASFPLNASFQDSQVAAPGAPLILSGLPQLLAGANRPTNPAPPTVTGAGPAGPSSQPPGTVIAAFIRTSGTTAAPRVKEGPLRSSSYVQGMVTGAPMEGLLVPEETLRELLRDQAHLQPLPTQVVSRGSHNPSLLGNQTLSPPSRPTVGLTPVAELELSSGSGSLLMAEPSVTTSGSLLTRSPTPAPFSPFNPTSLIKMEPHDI
Chain of ETV5 (P41161 whole entry): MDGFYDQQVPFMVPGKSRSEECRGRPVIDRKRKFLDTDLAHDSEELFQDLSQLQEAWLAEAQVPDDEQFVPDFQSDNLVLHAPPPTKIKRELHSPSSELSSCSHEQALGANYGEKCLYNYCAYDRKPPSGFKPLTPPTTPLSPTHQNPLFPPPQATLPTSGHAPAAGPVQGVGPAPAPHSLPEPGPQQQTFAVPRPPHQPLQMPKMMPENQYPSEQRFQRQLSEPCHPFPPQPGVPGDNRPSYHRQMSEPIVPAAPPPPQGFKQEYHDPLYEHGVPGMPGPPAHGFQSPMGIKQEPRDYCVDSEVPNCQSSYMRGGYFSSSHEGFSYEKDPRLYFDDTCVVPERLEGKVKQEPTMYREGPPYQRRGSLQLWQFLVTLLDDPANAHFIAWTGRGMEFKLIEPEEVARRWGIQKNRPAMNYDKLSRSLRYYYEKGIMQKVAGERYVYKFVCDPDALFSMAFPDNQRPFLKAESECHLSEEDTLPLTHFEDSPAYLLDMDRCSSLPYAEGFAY

## TTGACC
FEV
  binding signal: 1.33 fold enrichment (6-mer frequency, TF over GST control)
ETV5
  binding signal: 1.41 fold enrichment (6-mer frequency, TF over GST control)
HSF1
  binding signal: 1.16 fold enrichment (6-mer frequency, TF over GST control)
SPIC
  binding signal: 1.45 fold enrichment (6-mer frequency, TF over GST control)
ELF4
  binding signal: 1.44 fold enrichment (6-mer frequency, TF over GST control)
ELK4
  binding signal: 1.4 fold enrichment (6-mer frequency, TF over GST control)
ETV2
  binding signal: 1.38 fold enrichment (6-mer frequency, TF over GST control)
ELF3
  binding signal: 1.27 fold enrichment (6-mer frequency, TF over GST control)
CRX
  binding signal: 1.19 fold enrichment (6-mer frequency, TF over GST control)
ETV1
  binding signal: 1.41 fold enrichment (6-mer frequency, TF over GST control)
ERF
  binding signal: 1.45 fold enrichment (6-mer frequency, TF over GST control)
ETV3L
  binding signal: 1.46 fold enrichment (6-mer frequency, TF over GST control)
ETS2
  binding signal: 1.4 fold enrichment (6-mer frequency, TF over GST control)
SPDEF
  binding signal: 1.52 fold enrichment (6-mer frequency, TF over GST control)
ETV7
  binding signal: 1.35 fold enrichment (6-mer frequency, TF over GST control)
ELF5
  binding signal: 1.37 fold enrichment (6-mer frequency, TF over GST control)
ETV3
  binding signal: 1.44 fold enrichment (6-mer frequency, TF over GST control)
ETV6
  binding signal: 1.41 fold enrichment (6-mer frequency, TF over GST control)
